From PubChem BioAssay AID624405 (Broad Institute, 2012)
Hit rate of the full screen: of about 1,900 compounds, about 250 (13%) were called active. Inconclusive results (about 4%) are left out. The list is a sample of the results. Entries with a potency or affinity are not part of this list. Unmarked numbers belong to inactive results.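 Rule for the calls: active = fitted curve reaches 40% rescue activity at or below the top valid dose, in every test run; inconclusive = test runs disagree, some active and some inactive; inactive = every run misses the threshold or moves the wrong way.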

assay: suppressors of statin myotoxicity in myotubes, dose response, cell-based, C2C12 myotubes, ATP luminescence, cherry pick (AID 624405); conditions: C2C12 myotubes + simvastatin, 48 h, scaled: DMSO wells 0, geranylgeraniol wells 100; series mostly up to 19.5 µM; rescue activity (ATP increase): at the top concentration;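 note: myotubes are challenged with simvastatin at 10 µM to lower ATP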

Compound | rescue activity (ATP increase)
Cc1ccc(-c2nc(CS(=O)CC(=O)NC3CCCCC3)c(C)o2)cc1 (stereo not drawn) | 8.86%
C[C@@H]1CN([C@H](C)CO)C(=O)Cc2cc(NS(=O)(=O)c3ccc(F)cc3)ccc2O[C@H]1CN(C)Cc1ccc2c(c1)OCO2 | 4.84% [at 10 µM]
C[C@@H]1CN([C@@H](C)CO)C(=O)Cc2cc(NS(=O)(=O)c3ccc(Cl)cc3)ccc2O[C@H]1CN(C)Cc1ccc2c(c1)OCO2 | 26.1%
C[C@@H]1CN([C@H](C)CO)C(=O)c2cc(NC(=O)CCC(F)(F)F)ccc2O[C@@H](C)CCCCO[C@@H]1CN(C)Cc1ccc(C(F)(F)F)cc1 | 17.6%
COc1ccc(OC)c(C(c2nnnn2Cc2ccccc2)N2CCN(C3CCCCC3)CC2)c1 (stereo not drawn) | -18.9%
COc1ccc(Cn2nnnc2C(c2ccccc2OC)N2CCC(C(N)=O)CC2)cc1 (stereo not drawn) | 1.27%
Cc1cnc(-c2nnc(N(C)C(=O)c3cccnc3)s2)cn1 | 8.39%
C[C@@H]1CN([C@H](C)CO)C(=O)c2cccc(NS(=O)(=O)c3cccs3)c2O[C@@H]1CN(C)S(=O)(=O)c1ccccc1 | 35.5% [at 21 µM]
COc1cccc(NC(=O)c2cccc(OC)c2OC)c1 | 24.9%
CN1C(=O)c2cc(NC(=O)Cc3cccs3)ccc2OC[C@H]2O[C@@H](CC(=O)NCc3ccc(-c4ccccc4)cc3)CC[C@H]21 | -23%
CCOC(=O)N1CCN(C(=O)CSCC(=O)Nc2nc(-c3ccc4c(c3)OCO4)cs2)CC1 | 33%
O=C(CSc1ccc2c(c1)OCCO2)Nc1ccc(Br)cc1 | 38.9%
CC(Oc1ccc(Cl)cc1Cl)C(=O)N(Cc1ccco1)C1CCS(=O)(=O)C1 (stereo not drawn) | 17.9%
CS(=O)(=O)N(CCc1ccccc1)CC(=O)N1CCc2ccccc2C1 | -5.43%
O=C(C[C@H]1CC[C@H]2[C@@H](COC[C@@H](O)CN2C(=O)c2cc(Cl)cc(Cl)c2)O1)N1CCc2ccccc2C1 | 34.1%
Cc1cc(C)c2cc(CN(Cc3ccco3)C(=O)NCc3ccccc3)c(=O)[nH]c2c1 | -0.102%
COc1ccc(NC(=O)Cn2ccc(C(F)(F)F)n2)cc1S(=O)(=O)N1CCOCC1 | 16.8%
C[C@@H]1CCCCO[C@H](CN(C)S(=O)(=O)c2ccc(Cl)cc2)[C@@H](C)CN([C@H](C)CO)C(=O)c2cc(NS(C)(=O)=O)ccc2O1 | 2.07%
CCOC(=O)c1c(C)oc2ccc(OCC(=O)C(C)(C)C)cc12 | -29.5%
COc1ccc(C)cc1NC(=O)C1CCCN1C(=O)OCc1ccccc1 (stereo not drawn) | 3.12%
CC(=O)c1cccc(NC(=O)N2CCCC2C(=O)Nc2cc(C)ccc2C)c1 (stereo not drawn) | -10.1%
O=C(Nc1ccccc1Cl)N1C[C@H]2[C@@H](c3ccccc31)[C@H](CO)N2Cc1ccccc1 | 5.61% [at 21 µM]

Compound | rescue activity (ATP increase)
C[C@H]1CN([C@@H](C)CO)C(=O)Cc2cc(NC(=O)Nc3ccc(C(F)(F)F)cc3)ccc2O[C@H]1CN(C)Cc1ccc(Oc2ccccc2)cc1 | -10.2% [at 21 µM]
C[C@@H]1CCCCO[C@@H](CN(C)Cc2ccc(Cl)c(Cl)c2)[C@@H](C)CN([C@@H](C)CO)C(=O)c2cc(NC(=O)NC3CCCCC3)ccc2O1 | 4.06%
Cc1sc2nc(CN(C(=O)c3cccs3)C3CCCC3)[nH]c(=O)c2c1C | 14.6%
C[C@@H]1CN([C@@H](C)CO)C(=O)Cc2cc(NC(=O)Cc3cn(C)c4ccccc34)ccc2O[C@H]1CN(C)Cc1ccc(Cl)c(Cl)c1 | 6.39% [at 21 µM]
Cc1ccc(CSc2nnc3nc(C)cc(C)n23)cc1 | -2.42%
O=C(CSc1ncn(-c2ccccc2)n1)Nc1ccc2c(c1)OCCO2 | 9.96%
CCOC(=O)Nc1c(C(=O)OC)[nH]c2cc(OC)ccc12 | -14.6%
CC(C)CCNc1ncnc2c1cnn2Cc1ccccc1Cl | -4.83%
Cc1ccccc1S(=O)(=O)N(C)C[C@H]1OCc2ccccc2-c2c(n(C)c3ccccc23)C(=O)N([C@H](C)CO)C[C@H]1C | 19.1%
Cc1cccc(S(=O)(=O)N(C)C[C@H]2OCc3ccccc3-c3c(n(C)c4ccccc34)C(=O)N([C@@H](C)CO)C[C@H]2C)c1 | 17.8%
C[C@H](CO)N1C[C@H](C)[C@@H](CN(C)S(=O)(=O)c2ccccc2)OCCCC[C@H](C)Oc2ccc(N(C)C)cc2C1=O | -3.9%
C[C@@H]1CN([C@@H](C)CO)C(=O)c2cc(NC(=O)NC3CCCCC3)ccc2O[C@@H](C)CCCCO[C@H]1CN(C)C(=O)c1ccccc1 | 8.25% [at 21 µM]
COc1ccc(CN2[C@H](CO)[C@@H]3c4ccccc4N(C(=O)C4CC4)C[C@@H]32)cc1 | 0.017%
C=C(C)Cn1c(CCCNC(=O)C(C)(C)C)nc2ccccc21 | 0.573%
CCCCn1c(=O)c(-c2ccccc2)c(O)c2ccccc21 | 22.6%
Cc1ccc(OCCCn2c(CO)nc3ccccc32)cc1 | 28.8%
CCC(=O)NCCc1nc2ccccc2n1Cc1ccccc1 | 0.181%
CCc1nc2ccccc2n(CCOCCOCCn2c(=O)c(CC)nc3ccccc32)c1=O | -42.8%
CCCCCCN1Cc2ccccc2C1 | 31.9%
CCN1CCCC1CNC(=O)c1c(O)c2c([nH]c1=O)CCCC2 (stereo not drawn) | -17.6%
COCC(C)NS(=O)(=O)c1ccc(C)cc1 (stereo not drawn) | -10.5%
